# Laboratory results as given in PubChem BioAssay (NCATS).
# Results filed as inconclusive are left out. A number with no mark means an inactive call. Active and inactive are the calls of the source. Calls follow the shape of the dose curve; as a rule, active = well fitted cell-killing curve with a large enough effect; inconclusive = small, poorly fitted or top-dose-only effect; inactive = flat fitted curve, though single readings scatter.
# Experiment: Cell Viability - LYMP1-002 - Assay at 40 hr (AID 994); also: nearly all actives have a fitted effect of over 60% in size;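 as to viability change, negative = cytotoxic: 0% = DMSO only and full inhibition = 92 µM tetraoctylammonium bromide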
# Details: LYMP1-002 lymphoblastoid cell viability; series mostly up to 92.2 µM; viability change, negative = cytotoxic: at the top concentration
# Description: NIH Chemical Genomics Center [NCGC]
# NIH Molecular Libraries Screening Centers Network [MLSCN]
# National Institutes of Environmental Health Sciences [NIEHS]
# National Toxicology Program [NTP]
# We have developed a 1536-well cell-based assay for quantitative high throughput screening (qHTS) against a number of cell lines to determine in vitro cytotoxicity of small molecules. This particular assay uses a human lymphoblastoid cell line (LYMP1-002) purchased from Coriell Institute for Medical Research.
# NCGC Assay Protocol Summary:
# The CellTiter-Glo luminescent cell viability assay (Promega) is a homogeneous method to measure the number of viable cells in culture. The end point readout of this assay is based on quantitation of intracellular ATP, an indicator of metabolic activity, using the luciferase reaction. Luciferase catalyzes the oxidation of beetle Luciferin to oxyluciferin and light in the presence of ATP. The luminescent signal is proportional to amount of ATP present.
# Using the CellTiter-Glo luminescent cell viability assay, the amount of cellular ATP was measured in the lymphoblastoid cell line with complete culture medium following compound treatment for 40 hours. The assay was performed in opaque white Kalypsys 1536-well plates. In the screen, tetraoctylammonium bromide was used as positive control. Library compounds were measured for their ability to cause acute toxicity in the cell line, as reflected by a decrease in intracellular ATP levels, in a concentration-dependent manner. […] AC50 values were determined from concentration-response data modeled with the standard Hill equation.
# qHTS protocol for CellTiter Glo lymphoblastoid cellular assay
# [Step] [Parameter] [Value] [Description]
# 1. Reagent; 5 uL; 2500 lymphoblastoid cells/well
# 2. Time; 5 hr; 37 C incubation
# 4. Controls; 23 nL; Tetraoctylammonium bromide 6.4pM to 92 uM
# 5. Time; 40 hr; 37 C incubation
# 6. Reagent; 5 uL; CellTiter Glo reagent
# 7. Time; 30 min; Room Temperature
# 8. Detection; Luminescence; Viewlux plate reader
# Keywords: cell viability, cytotoxicity, lymphoblastoid cell line, luminescence, NTPHTS, NTPHTS_NCGC, NIEHS, DSSTox, MLSMR, MLSCN, NIH Roadmap, qHTS, NCGC
# Potency is read from the fitted curve at half-maximal effect.
Compound,"viability change, negative = cytotoxic [%]",Potency
O=C(c1ccccc1)c1ccccc1,-6.99,–
CC(=O)OC/C=C(C)/C=C/C=C(C)/C=C/C1=C(C)CCCC1(C)C,-27.9,–
Nc1ccc(O)cc1,–,50.1 µM (active)
OCc1c[nH]c2ccccc12,-2.86,–
Oc1ccccc1,2.9,–
CCCCCCCCCCCCCCCC[n+]1ccccc1,–,7.94 µM (active)
CC(C)(c1ccc(O)cc1)c1ccc(O)cc1,–,inactive
CC(C)C(C)(C)C(C)(C)C(C)(C)S,-12.5,–
C1=CC2C3C=CC(C3)C2C1 (stereo not given),-8.97,–
c1ccc2occc2c1,-3.43,–
Brc1ccccc1-c1ccccc1,-0.94,–
Nc1cccc2c(N)cccc12,-19.8,–
CCCCC(CC)COC(=O)c1ccccc1C(=O)O (stereo not given),-10.2,–
COc1cc(C=O)ccc1O,-4.67,–
Cc1cc(C(C)(C)C)c(O)c(C(C)(C)C)c1,-1.23,–
Cc1ccc(O)cc1,-9.42,–
CCCC(=O)c1cc(O)c(O)cc1O,-17.5,–
Nc1c2ccccc2nc2ccccc12,–,12.6 µM (active)
O=C(NO)c1ccccc1,-17.4,–
O=C(Oc1ccccc1)c1ccccc1O,-4.9,–
